Compound activity as filed in PubChem.
GALK inhibitor: inhibitors of human galactokinase; P51570; Purified GALK, Kinase-Glo residual ATP luminescence; AID 1868; Potency, µM (titrated, usually from 57.5 µM), most hits filed as inhibitors; 270,000 compounds, 0.007% hits
Target sequence (P51570 whole entry, looked up): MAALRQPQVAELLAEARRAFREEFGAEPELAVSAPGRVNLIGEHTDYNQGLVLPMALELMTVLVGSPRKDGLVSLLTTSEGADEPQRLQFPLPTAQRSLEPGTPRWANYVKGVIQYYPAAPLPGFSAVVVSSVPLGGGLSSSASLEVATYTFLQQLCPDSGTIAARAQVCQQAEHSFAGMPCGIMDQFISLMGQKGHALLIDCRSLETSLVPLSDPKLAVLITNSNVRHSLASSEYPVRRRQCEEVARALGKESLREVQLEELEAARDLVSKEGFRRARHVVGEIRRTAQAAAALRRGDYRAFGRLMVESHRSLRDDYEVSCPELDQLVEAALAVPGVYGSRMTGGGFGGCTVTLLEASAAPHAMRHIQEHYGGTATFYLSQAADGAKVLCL
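ATP-depletion format; final 35 uM ATP, 100 uM D-galactose, 5 nM enzyme; pH 8.0 HEPES/Mg2+ buffer; 60 min RT; luminescence read 10 min after detection reagent.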
GAA glycogen: GAA glycogen-cleavage inhibition or activation; Potency, µM (titrated, usually from 76.4 µM), usual class: inhibitors; recombinant GAA, glycogen substrate, Amplex Red glucose oxidase fluorescence; 300,000 compounds, 0.38% hits; P10253;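 also: the screen sought inhibitors and activators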
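qHTS, 1536-well; enzyme 4 nM final; cpd up to 77 uM; substrate bovine liver glycogen 30 ug; 50 mM citrate/phosphate pH 5.0, 0.01% Tween-20; 37 C, 40 min; Amplex Red detection 45 min RT; Hill fit → AC50.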
GAA spleen mod: inhibits or activates alpha-glucosidase in human spleen homogenate | 240,000 compounds, 0.006% hits | P10253 | AID 2112 | human spleen homogenate, 4-MU-alpha-glucoside fluorescence | Potency, µM (highest dose often 79.9 µM), most hits filed as inhibitors
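Enzyme source: human spleen homogenate, 1 ug/well. Buffer 50 mM citric acid/K phosphate pH 5.0, 0.01% Tween-20. 4-MU-alpha-glucoside 1 mM; 37 C x 40 min; NaOH/glycine stop; fluorescence.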
PKM2 activator: PKM2 (human) enzyme activation; Potency, µM (top dose mostly 57.5 µM), hits mostly activators; P14618; 260,000 compounds, 0.34% hits; purified PKM2, Kinase-Glo ATP luminescence, activation; response scale: 0% is enzyme alone, no compound; also: nearly all actives have a fitted effect of over 55% in size
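Purified hPK-M2 (>95% pure) converted ADP (0.1 mM final) to ATP with 0.5 mM PEP in 50 mM imidazole pH7.2, KCl, MgCl2, Tween 20, BSA; 1 h at room temperature. ATP detected by Kinase-Glo luminescence.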
GAA inhib: inhibitors of human lysosomal alpha-glucosidase; 200,000 compounds, 0.005% hits; Potency, µM (series often up to 76.9 µM), usual class: inhibitors; AID 1466; purified human GAA, 4-MU-alpha-glucoside fluorescence; P10253
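Compounds are titrated up to 77 uM against 4 nM human enzyme. Substrate 4-methylumbelliferyl-alpha-D-pyranoside (400 uM) reacts 20 min at room temperature in pH 5.0 buffer; liberated 4-methylumbelliferone is read at 440 nm.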
Each line names hits and unclear results; the compound was inactive in the other large screens. Sampled rows, rich in hits. Any-hit rate of the full collection: about 0.63%. Calls follow the shape of the dose curve; as a rule, active = well fitted curve in the direction sought with a large enough effect; inconclusive = small, poorly fitted or top-dose-only effect, or another doubt; inactive = no such curve, though single readings can be large; an effect the other way counts as inactive or inconclusive.

Cc1ccc(S(=O)(=O)N2CCc3cc(C(=O)Nc4c(F)cccc4F)ccc32)cc1	none (no result: GALK inhibitor, GAA spleen mod, PKM2 activator, GAA inhib)
CCOc1ccc2c(c1)-c1c(ssc1=S)C(C)(C)N2	GAA glycogen 20µM, GAA spleen mod inconclusive
Cc1cccn(Cc2c(F)cccc2Cl)c1=O	PKM2 activator 32µM (no result: GAA inhib)
CCOc1ccc2c(c1)-c1c(ssc1=S)C(C)(C)N2C(=O)CSC1=NCCS1	GAA inhib inconclusive
Nc1nc2ccc(O)cc2s1	GAA glycogen inconclusive
O=C(Nc1nnc(SCc2ccc(F)cc2)s1)C1CC(=O)N(Cc2ccccc2)C1 (centres undefined)	PKM2 activator 13µM
CCOc1ccc(S(=O)(=O)Nc2cccc(OC)c2)c2cccnc12	none (no result: GALK inhibitor, GAA spleen mod, PKM2 activator, GAA inhib)
CCOc1ccc(-c2cc3nc(C4CCN(C(=O)OC(C)(C)C)CC4)c(C(=O)Nc4ccc(C)cc4C)cn3n2)cc1	GAA glycogen 35.5µM (no result: GALK inhibitor, GAA spleen mod, PKM2 activator, GAA inhib)
O=c1c(Cl)c(Cl)cnn1Cc1ccc(F)cc1	PKM2 activator inconclusive
CCS(=O)(=O)N1CCCc2cc(C(=O)Nc3cccc(C(C)=O)c3)ccc21	GAA glycogen 35.5µM (no result: GALK inhibitor, GAA spleen mod, PKM2 activator, GAA inhib)
CCOC(=O)c1c(C)n(C)c2ccc(O)c(CN(C)C)c12	GAA glycogen 25.1µM
COc1cc(NC(=O)N2c3ccccc3Sc3ccccc32)c(C(=O)O)cc1OC	none (no result: GAA glycogen, GAA spleen mod, GAA inhib)
CCCCNc1nc2c(S(=O)(=O)c3ccc(Br)cc3)nnn2c2ccsc12	none (no result: GALK inhibitor, GAA spleen mod, PKM2 activator, GAA inhib)
COc1cc(/C=N/N2C(=O)CSC2=S)ccc1O	GAA glycogen 32µM
Cc1nnc(NC(=O)C2CC(=O)N(Cc3ccccc3)C2)s1 (centres undefined)	none (no result: GAA spleen mod, GAA inhib)
Cc1cccc(C(=O)Nc2ccc3nc(SCC(=O)N4CCCC4)sc3c2)c1	none (no result: GALK inhibitor, GAA spleen mod, PKM2 activator, GAA inhib)
CCN1c2ccccc2NC2C1C(C(C)=O)C(=O)N2c1ccc(Cl)cc1 (centres undefined)	GAA glycogen 24.9µM
Cn1c(=O)c2[nH]c(Nc3ccccc3)nc2n(C)c1=O	GAA glycogen 7.1µM
O=C(C1CCN(S(=O)(=O)Cc2ccccc2)CC1)N1CCN(c2ccccc2)CC1	none (no result: GALK inhibitor, GAA spleen mod, PKM2 activator, GAA inhib)
CCCc1ccc(C(=O)NNc2cccc(C)c2)cc1	GAA glycogen 16µM (no result: GAA inhib)
Cc1ccc(S(=O)(=O)Nc2ccc(O)c3ncccc23)cc1	GAA glycogen inconclusive, GAA inhib inconclusive
Cc1cccc(NNC(=O)C(=O)NNc2cccc(C)c2)c1	GAA glycogen inconclusive (no result: GAA inhib)
COc1cc(C2C(C#N)=C(C)NC3=C2C(=O)CC(C)(C)C3)cc(OC)c1O (centres undefined)	GAA glycogen 12µM
Nc1ccc(N2CCOCC2)c2nonc12	GAA glycogen 7.03µM
O=C(Nc1cc(S(=O)(=O)N2CCOCC2)ccc1N1CCCC1)c1cc(=O)[nH]c2ccccc12	GAA glycogen inconclusive, GAA spleen mod 10µM (no result: GAA inhib)
Nc1nc(-c2cccs2)c(NC(=O)c2ccccc2)s1	GAA glycogen 20µM
N#CC1=C(N)C2=C(N3CCCCC3)CCCC2C1(C#N)C#N (centres undefined)	GAA glycogen 22µM
COC(=O)c1c(C)sc(-c2c(-c3ccc4c(c3)OCCO4)[nH]c3c2c(=O)n(C)c(=O)n3C)c1O	none (no result: GALK inhibitor, GAA spleen mod, PKM2 activator, GAA inhib)
CC/C(=C\C(=O)c1ccncc1)Nc1ccc(O)cc1	GAA glycogen 44.7µM
CCc1ccc(OC2=NS(=O)(=O)c3ccccc32)cc1	none
CCCN(C(=O)c1cc2c(=O)oc3ccccc3c2s1)c1ccccc1C	none (no result: GALK inhibitor, GAA spleen mod, PKM2 activator, GAA inhib)
Cc1cc2c(s1)c1cnn(CC(=O)NCCc3ccccc3)c(=O)c1n2C	none
CC(=O)c1cnc2nc(SCc3ccccc3C)nn2c1C	PKM2 activator 13µM (no result: GAA spleen mod, GAA inhib)
O=c1[nH]c(=O)c2nc(-c3ccc(Cl)cc3)cnc2[nH]1	GAA inhib inconclusive
C=CCC(CC=C)(CNC(=O)C(=O)Nc1cccc(C(F)(F)F)c1)c1ccccc1	none (no result: GALK inhibitor, GAA spleen mod, PKM2 activator, GAA inhib)
CN(C)c1ccc(N/C=C/C(=O)c2ccco2)cc1	GAA glycogen 12.6µM
CN=c1scc(C)n1/N=C/c1ccc(O)c(O)c1O	GAA glycogen 11µM
Cc1ccc(NC(=O)CSc2cn(CC(=O)N3CCOCC3)c3ccccc23)cc1Cl	none (no result: GALK inhibitor, GAA spleen mod, PKM2 activator, GAA inhib)
CCOC(=O)C1CCN(C(=O)Cn2ncc3c4ccccc4n(Cc4ccc(F)cc4)c3c2=O)CC1	none (no result: GALK inhibitor, GAA spleen mod, PKM2 activator, GAA inhib)
O=C(Nc1ccc(N2CCOCC2)c2nonc12)C1CCCC1	none
CCOc1cc(CNc2ccc(N3CCN(C(C)=O)CC3)cc2)cc(Br)c1OC	none (no result: GALK inhibitor)
O=c1[nH]c(=O)c2nc3c4ccccc4c4ccccc4c3nc2[nH]1	PKM2 activator 11.2µM
